Experimental data as given in PubChem BioAssay.
Activity calls are given as the source filed them. Unless noted, the rule behind the calls is not given here.

Assays:
[1] = system: Wnt5a (protein binding on small-molecule microarray); assay: Wnt5a binders on small-molecule microarray, primary screen, biophysical, 635/667 nm fluorescence (AID 1142); settings: 635 nm fluorescence, higher = more signal;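 note: fluorescence read at 667 nm with signal to noise per printed feature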
[2] = cell viability in Huh7 cells, primary screen, cytotoxicity control for HCV replication inhibitor project, CellTiter-Glo luminescence, basal, 48 h (AID 1143); settings: Huh7 HCV replicon, higher = more signal, called active from +8 up or from −8 down;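 note: Huh7 hepatoma cells carrying a hepatitis C replication reporter with no stimulus; test concentration not given here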
[3] = P. aeruginosa biofilm formation inhibitors, primary screen, PAO1 strain, BacTiter-Glo luminescence, LB-PBS (AID 1144); settings: 12 h, higher = more signal
[4] = CREB reporter modulators without forskolin, primary screen, cell-based, PC12, CRE-LacZ reporter, unstimulated (AID 1145); settings: no forskolin, luminescence, 4.5 h, higher = more signal, called active from +8 up or from −8 down
[5] = CREB reporter modulators under forskolin, primary screen, cell-based, PC12, CRE-LacZ reporter, forskolin-stimulated (AID 1146); settings: luminescence, 4.5 h, higher = more signal, called active from +8 up or from −8 down;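 note: PC12 cells with 6xCRE LacZ reporter stimulated by forskolin 10 µM; beta-galactosidase reporter signal reflecting CREB driven transcription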
[6] = target: Streptavidin (Streptomyces avidinii) (UniProt P22629); assay: streptavidin binders on small-molecule microarray, primary screen, artefact control for SMM compound annotation, biophysical, 635/667 nm fluorescence (AID 1147); settings: streptavidin binding, higher = more signal;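 note: signal reflects streptavidin binding to arrayed compounds as a control protein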
Sequence of Streptavidin (Streptomyces avidinii) (P22629 whole entry, looked up): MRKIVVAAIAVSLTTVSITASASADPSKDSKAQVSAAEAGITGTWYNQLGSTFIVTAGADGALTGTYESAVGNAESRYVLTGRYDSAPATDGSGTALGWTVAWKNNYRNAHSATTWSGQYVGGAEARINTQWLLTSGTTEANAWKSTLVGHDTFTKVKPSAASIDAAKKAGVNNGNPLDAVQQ

[7] = small-molecule binders of probe aInhba, primary screen, biochemical, small-molecule microarray, 635/667 nm fluorescence (AID 1148); settings: higher = more signal;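 note: score merges 667nm spot fluorescence with signal-to-noise for antibody binding to printed compounds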
[8] = target: Torsin-1A (Homo sapiens) (UniProt O14656); assay: torsin A binders from cell lysate, primary screen, small-molecule microarray, wild-type, 635/667 nm (AID 1149); settings: COS7 hTOR1A-WT lysate, 635 nm fluorescence, higher = more signal
Sequence of Torsin-1A (Homo sapiens) (O14656 whole entry, looked up): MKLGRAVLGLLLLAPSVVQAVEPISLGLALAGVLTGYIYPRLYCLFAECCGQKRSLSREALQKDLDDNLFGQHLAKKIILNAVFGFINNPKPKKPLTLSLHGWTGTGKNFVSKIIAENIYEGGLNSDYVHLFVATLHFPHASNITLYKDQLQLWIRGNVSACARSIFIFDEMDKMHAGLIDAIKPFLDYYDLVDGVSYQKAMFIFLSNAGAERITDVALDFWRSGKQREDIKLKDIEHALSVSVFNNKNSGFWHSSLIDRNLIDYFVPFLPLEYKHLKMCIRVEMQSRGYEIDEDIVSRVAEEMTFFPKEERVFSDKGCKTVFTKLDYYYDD

[9] = target: Torsin-1A (Homo sapiens) (UniProt O14656); assay: small-molecule binders of mutant TOR1A in lysate, primary screen, cell lysate, small-molecule microarray, COS7 lysate, 635/667 nm fluorescence (AID 1150); settings: COS7 hTOR1A mutant lysate, 635 nm fluorescence, higher = more signal;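 note: score pools 667 nm emission and signal to noise measuring lysate protein binding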
[10] = system: Sonic hedgehog protein (Shh); assay: small-molecule binders of Shh protein, primary screen, biochemical, small-molecule microarray, 635/667 nm fluorescence (AID 1151); settings: small-molecule microarray binding, 635 nm fluorescence; higher = more signal;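 note: Shh protein binding to compounds spotted on small-molecule microarray slides; score combines spot fluorescence intensity with signal-to-noise across triplicate slides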
[11] = E. coli DRC41 culture turbidity changes, primary screen, E. coli filamentation inducer project, strain DRC41, OD650, 48 h (AID 1152);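 note: E. coli MC1000 strain DRC41 lacking acrAB efflux pump and sulA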; settings: E. coli DRC41 (acrAB sulA), higher = more signal, called active from +8 up or from −8 down
[12] = small-molecule binders of probe aLefty1, primary screen, biochemical, small-molecule microarray, 635/667 nm fluorescence (AID 1153); settings: higher = more signal;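 note: score merges spot fluorescence with signal-to-noise ratio from the scanned slide images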
[13] = PSAC antagonists in infected red cells, primary screen, cell-based, P. falciparum Indochina, OD700, 1 h (AID 1154); settings: P. falciparum Indochina infected RBC osmotic lysis, higher = more signal, called active from +8 up or from −8 down
[14] = PSAC antagonists in infected red cells, primary screen, cell-based, P. falciparum Indochina, OD700, 2 h (AID 1155);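 note: lysis reports solute entry through the parasite surface anion channel PSAC; channel blockers reduce lysis of infected cells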; settings: P. falciparum Indochina infected erythrocytes, osmotic lysis OD700; higher = more signal, called active from +8 up or from −8 down
[15] = osmotic lysis modulators in infected erythrocytes, primary screen, PSAC antagonist project, cell-based, P. falciparum Indochina, OD700, 3 h (AID 1156); settings: higher = more signal, called active from +8 up or from −8 down
[16] = PSAC antagonists in infected red cells, primary screen, cell-based, P. falciparum Indochina, OD700, 18 h (AID 1157); settings: P. falciparum Indochina infected erythrocytes, osmotic lysis OD700, 18 h; higher = more signal, called active from +8 up or from −8 down
[17] = modulators of S6 phosphorylation in cells, primary screen, cell-based, A549, cytoblot, luminescence, serum-stimulated (AID 1158); settings: A549 phospho-S6 cytoblot, 5 h, higher = more signal;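 note: serum-stimulated A549 lung adenocarcinoma cells; signal is phosphorylated S6 detected by cytoblot immunostaining with HRP secondary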
[18] = target: NADPH oxidase 2 (Homo sapiens) (UniProt P04839); assay: NOX2-dependent H2O2 signal modulators, primary screen, NOX inhibitor project, cell-based, HEK293-NOX2, PMA-stimulated, Amplex Red fluorescence (AID 1159); settings: 45 min, higher = more signal, called active from +8 up or from −8 down; note: test concentration not given here
Sequence of NADPH oxidase 2 (Homo sapiens) (P04839 whole entry, looked up): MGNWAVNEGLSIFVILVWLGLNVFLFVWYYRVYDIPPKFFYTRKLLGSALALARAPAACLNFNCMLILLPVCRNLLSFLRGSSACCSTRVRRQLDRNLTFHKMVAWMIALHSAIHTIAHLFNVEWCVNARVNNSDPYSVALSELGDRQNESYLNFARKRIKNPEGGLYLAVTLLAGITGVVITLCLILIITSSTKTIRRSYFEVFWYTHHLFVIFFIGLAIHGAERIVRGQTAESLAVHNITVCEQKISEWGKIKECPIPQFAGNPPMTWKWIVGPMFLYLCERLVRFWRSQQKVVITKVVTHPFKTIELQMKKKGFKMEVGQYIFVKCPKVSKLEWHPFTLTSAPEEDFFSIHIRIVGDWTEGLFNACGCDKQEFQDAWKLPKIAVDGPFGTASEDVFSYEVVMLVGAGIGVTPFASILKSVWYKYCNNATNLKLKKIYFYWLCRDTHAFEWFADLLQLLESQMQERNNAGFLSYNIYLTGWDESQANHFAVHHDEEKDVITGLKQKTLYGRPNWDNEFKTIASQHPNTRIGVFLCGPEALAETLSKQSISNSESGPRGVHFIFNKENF

[19] = target: NADPH oxidase 4 (Homo sapiens) (UniProt Q9NPH5); assay: NOX4-dependent H2O2 signal modulators, primary screen, NOX inhibitor project, cell-based, HEK293-NOX4, tetracycline-induced, Amplex Red fluorescence (AID 1160); settings: 45 min, higher = more signal, called active from +8 up or from −8 down
Sequence of NADPH oxidase 4 (Homo sapiens) (Q9NPH5 whole entry, looked up): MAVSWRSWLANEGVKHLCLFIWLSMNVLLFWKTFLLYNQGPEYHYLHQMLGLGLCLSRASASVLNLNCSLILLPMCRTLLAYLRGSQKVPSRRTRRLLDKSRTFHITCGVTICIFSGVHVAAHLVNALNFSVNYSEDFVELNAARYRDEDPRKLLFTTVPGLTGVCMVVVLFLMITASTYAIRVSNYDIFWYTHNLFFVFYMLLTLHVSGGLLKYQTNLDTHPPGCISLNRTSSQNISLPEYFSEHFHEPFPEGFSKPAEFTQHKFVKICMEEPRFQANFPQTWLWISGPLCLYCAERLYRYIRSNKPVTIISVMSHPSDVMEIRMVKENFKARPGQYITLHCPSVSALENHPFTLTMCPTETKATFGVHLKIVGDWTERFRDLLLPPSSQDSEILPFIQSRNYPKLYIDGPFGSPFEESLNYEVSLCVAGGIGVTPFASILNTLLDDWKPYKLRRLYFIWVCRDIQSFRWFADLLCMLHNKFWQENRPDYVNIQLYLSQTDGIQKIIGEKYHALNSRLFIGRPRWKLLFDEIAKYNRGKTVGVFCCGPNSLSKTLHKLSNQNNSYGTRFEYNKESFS

[20] = target: NADPH oxidase 5 (Homo sapiens) (UniProt Q96PH1); assay: NOX5-dependent H2O2 signal modulators, primary screen, NOX inhibitor project, cell-based, HEK293-NOX5, Amplex Red fluorescence (AID 1161); settings: HEK293-NOX5, ionomycin, 45 min, higher = more signal
Sequence of NADPH oxidase 5 (Homo sapiens) (Q96PH1 whole entry, looked up): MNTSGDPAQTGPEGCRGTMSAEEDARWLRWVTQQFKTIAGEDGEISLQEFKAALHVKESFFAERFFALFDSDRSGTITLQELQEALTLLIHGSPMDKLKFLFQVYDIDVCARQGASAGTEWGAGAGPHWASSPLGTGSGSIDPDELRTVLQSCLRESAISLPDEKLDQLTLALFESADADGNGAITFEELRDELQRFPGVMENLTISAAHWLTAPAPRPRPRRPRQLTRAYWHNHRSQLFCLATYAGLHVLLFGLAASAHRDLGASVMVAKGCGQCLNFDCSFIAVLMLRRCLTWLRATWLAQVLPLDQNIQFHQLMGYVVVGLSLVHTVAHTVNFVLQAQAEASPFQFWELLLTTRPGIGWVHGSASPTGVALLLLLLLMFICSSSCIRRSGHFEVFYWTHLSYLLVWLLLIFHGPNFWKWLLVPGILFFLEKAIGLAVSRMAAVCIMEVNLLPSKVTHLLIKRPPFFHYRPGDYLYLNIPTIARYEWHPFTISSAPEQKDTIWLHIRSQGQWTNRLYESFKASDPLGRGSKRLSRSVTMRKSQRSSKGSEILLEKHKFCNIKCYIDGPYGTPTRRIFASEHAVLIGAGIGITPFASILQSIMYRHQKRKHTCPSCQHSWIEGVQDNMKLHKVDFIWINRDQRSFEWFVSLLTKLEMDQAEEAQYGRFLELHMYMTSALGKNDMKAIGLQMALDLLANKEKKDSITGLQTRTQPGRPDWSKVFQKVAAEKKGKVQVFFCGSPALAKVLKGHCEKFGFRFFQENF

Row | Structure (SMILES) | composite z-score [1] | z-score [2] | z-score [3] | z-score [4] | z-score [5] | composite z-score [6] | composite z-score [7] | composite z-score [8] | composite z-score [9] | composite z-score [10] | z-score [11] | composite z-score [12] | z-score [13] | z-score [14] | z-score [15] | z-score [16] | z-score [17] | z-score [18] | z-score [19] | z-score [20]
1 | NCCCCCNC(=O)[C@H]1C[C@H]2C(=O)N3CCC[C@H]3C(=O)N2[C@H]1c1cccc(OCCO)c1 | 0.444 | -0.0422 (inactive) | 0.294 (inactive) | 0.143 (inactive) | -0.0024 (inactive) | 0.812 | 0.0792 | 1.05 | 0.264 | 0.148 | -0.068 (inactive) | 0.984 | 3.03 (inactive) | 0.598 (inactive) | 0.428 (inactive) | 0.301 (inactive) | -0.413 | 2.6 (inactive) | 0.413 (inactive) | 2.48
2 | COCCOC(=O)N1C(=O)[C@@]2(c3cc(C#CC4=CCCCC4)ccc31)[C@H](C(=O)Nc1nc3ccccc3s1)[C@H]1C(=O)O[C@H](c3ccccc3)[C@H](c3ccccc3)N1[C@@H]2c1ccc(O)cc1 | 0.381 | -0.67 (inactive) | 0.288 (inactive) | 0.532 (inactive) | 0.817 (inactive) | 1.25 | -0.0178 | 1.15 | 0.358 | 2.06 | -0.61 (inactive) | 0.103 | 0.141 (inactive) | 0.524 (inactive) | -0.0845 (inactive) | 1.2 (inactive) | -0.123 | 0.843 (inactive) | -0.44 (inactive) | 0.759
3 | CCCC[C@@H]1C[C@H]1[C@@H](NC(=O)c1cccs1)c1ccccc1C(F)(F)F | 0.0098 | -1.37 (inactive) | -1.3 (inactive) | 0.587 (inactive) | 1.4 (inactive) | 2.1 | 0.274 | 0.458 | 0.555 | -0.142 | -1.04 (inactive) | 0.294 | 1.89 (inactive) | 1.12 (inactive) | -0.37 (inactive) | 0.544 (inactive) | -0.423 | -1.39 (inactive) | -3.14 (inactive) | -0.173
4 | COc1cccc(C)c1NC(=O)O[C@H]1[C@H](OC(=O)Nc2ccc3c(c2)OCO3)[C@@H](OC(=O)Nc2ccc3c(c2)OCO3)[C@@H](OC)O[C@@H]1CO | 0.648 | -1.19 (inactive) | 0.0488 (inactive) | 1.45 (inactive) | -0.424 (inactive) | 1.3 | 0.0319 | 1.11 | 1.19 | 1.54 | 0.132 (inactive) | -0.165 | 5.81 (inactive) | 1.26 (inactive) | 0.579 (inactive) | 0.349 (inactive) | -0.227 | -1.21 (inactive) | -0.747 (inactive) | -1.67
5 | CCCC=C(CCC)[C@@H](NC(=O)C(C)(C)C)c1ccc(C(=O)OC)cc1 | 0.0146 | -2.97 (inactive) | -0.168 (inactive) | -0.379 (inactive) | -0.744 (inactive) | 1.69 | 0.127 | -0.0649 | 0.123 | -0.824 | -1.31 (inactive) | 0.666 | 0.494 (inactive) | 0.889 (inactive) | -1.28 (inactive) | 1.21 (inactive) | 0.0791 | -0.129 (inactive) | 0.624 (inactive) | 2.5
6 | CCOC(=O)C[C@H]1[C@H](OC(=O)Cc2ccc3c(c2)OCO3)[C@@H](NC(=O)c2ccc3ccccc3n2)c2cc(OCCCO)ccc2N1C(=O)c1ccccc1 | 0.151 | -0.301 (inactive) | -0.283 (inactive) | 7.23 (inactive) | 0.613 (inactive) | 0.386 | 0.0074 | 0.526 | 0.302 | 0.826 | 1.43 (inactive) | 0.101 | 8.88 (active) | 1.32 (inactive) | -0.576 (inactive) | 0.308 (inactive) | -0.246 | -1.88 (inactive) | 0.521 (inactive) | -2
7 | C=C[C@@H](OC)[C@H](OC(=O)Nc1ccc(OC)cc1)c1ccc(O)c(F)c1 | -0.182 | -2.63 (inactive) | -0.238 (inactive) | 2.21 (inactive) | 1.53 (inactive) | -0.938 | -0.197 | 0.281 | -0.278 | 1.96 | 0.308 (inactive) | 0.0774 | 3.98 (inactive) | 0.517 (inactive) | 0.241 (inactive) | 0.475 (inactive) | -0.012 | -1.79 (inactive) | 0.787 (inactive) | 3.63
8 | Cc1ccc(N2C(=O)c3ccccc3[C@@H](C(=O)NCCCN(C)C)[C@@H]2c2ccc(CO)cc2)nc1 | -0.198 | 0.492 (inactive) | 0.252 (inactive) | 0.208 (inactive) | -1.35 (inactive) | 0.0893 | -0.477 | 0.276 | 0.011 | 0.0381 | 0.0376 (inactive) | -0.724 | 1.06 (inactive) | 0.392 (inactive) | 0.591 (inactive) | 0.304 (inactive) | -0.337 | 0.911 (inactive) | 0.115 (inactive) | 0.513
9 | O=C1O[C@@H](c2ccccc2)[C@@H](c2ccccc2)N2[C@@H](c3ccc(O)cc3)[C@]3(C(=O)Nc4ccc(C#CCCO)cc43)[C@@H](C(=O)N3CCN(c4ncccn4)CC3)[C@H]12 | 0.409 | -1.28 (inactive) | -0.622 (inactive) | -0.554 (inactive) | -0.572 (inactive) | -0.704 | 0.0214 | 0.591 | 0.967 | 2.21 | 1.81 (inactive) | 0.348 | 1.97 (inactive) | 1.01 (inactive) | -0.834 (inactive) | 0.516 (inactive) | -0.138 | 0.941 (inactive) | -0.341 (inactive) | 0.594
